Assay outcomes: PubChem BioAssay, several laboratories
In the library only some 4.3% were active in any assay of this set; here they are far more common.
KKLEB tox = cytotoxicity in KKLEB CF airway cells, primary screen, cytotoxicity control for CF NF-kB inhibitor project, cell-based, uHTS, fluorescence assay plates | KKLEB CF airway cells viability, ATPlite luminescence, overnight; hits give low values; cells stimulated with P. aeruginosa culture filtrate | activity change (cytotoxicity), % at 5 µM | AID 602141, 2011 | 0.36% of 360,000 active;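 active = corrected activity change at or below -50% at 5 µM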
MITF TRPM1 inh = inhibitors of MITF-dependent TRPM1 promoter reporter, primary screen, cell-based, SK-MEL-5, single point, luciferase; SK-MEL-5 TRPM1 promoter luciferase, 24 h; 0.83% of 330,000 active; AID 488899, 2010; inhibition, % at 12.5 µM;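 active = mean inhibition across replicates of 60% or more, whatever share of single replicates reaches that level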
CF NFkB inh = inhibitors of PAF-induced NF-kB signaling, primary screen, cell-based, GFP fluorescence, uHTS; KKLEB NF-kB-GFP reporter, GFP fluorescence overnight; inhibition, % at 5 µM; 0.86% of 360,000 active; AID 588850, 2011;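 active = at least 50% inhibition at 5 µM, scaled per plate between neutral and stimulator controls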;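 note: PAF is a Pseudomonas aeruginosa culture filtrate used as stimulus; plate controls were PAF-stimulated DMSO wells for no effect and unstimulated DMSO wells for full effect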
HIF-2a block = HIF-2a reporter inhibitors, primary screen, luminescence, 786-0 RCC cells. inhibition, % at 18.8 µM. AID 624352, 2012. 0.72% of 360,000 active. 786-0 RCC cells HIF-2a reporter, luciferase luminescence, overnight;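 active = inhibition of the luminescence signal of 40% or more relative to plate controls, in a single-dose primary screen at 18.75 µM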
Peg3 prom inh-1 = Peg3 promoter-driven luciferase inhibitors, primary screen, cell-based, HeLa, luciferase luminescence | inhibition, % at 20 µM | HeLa PEG-Prom luciferase reporter, overnight | 1.7% of 360,000 active;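 active = inhibition of at least 50% at 20 µM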
CHOP inh = inhibitors of CHOP promoter induction, primary screen, cell-based, unfolded protein response, luciferase reporter; CHO-K1 CHOP-promoter luciferase, tunicamycin-induced, 15-18 h; inhibition, % at 10 µM; 3.8% of 220,000 active; AID 2732, 2010;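 active = compounds that reduced the stress-induced luciferase reporter signal by more than about 70% of percent inhibition, limit read from the data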;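 note: 0% = tunicamycin plus vehicle and 100% = wells without tunicamycin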
Peg3 prom inh-2 = Peg3 promoter reporter inhibitors, retest, confirmation, cell-based, HeLa, luciferase reporter, single concentration; 84% of 1,300 active; inhibition, % at 20 µM; AID 602417, 2012; shares compounds with Peg3 prom inh-1; HeLa PEG-Prom luciferase reporter, luminescence, overnight;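 active = at 20 µM dose, 40% or more inhibition averaged across four replicates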
CF NFkB inh conf = inhibitors of PAF-induced NF-kB signaling, retest, confirmation, cell-based, GFP fluorescence, single concentration | shares compounds with CF NFkB inh | KKLEB CF airway cells, overnight | inhibition, % at 5 µM | AID 602472, 2012 | 64% of 1,300 active; in the data active = inhibition above about 40%;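 note: stimulus PAF is a Pseudomonas aeruginosa filtrate and not platelet activating factor; plate controls were DMSO wells with stimulus for no effect and unstimulated DMSO wells for full effect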
Mdm2 MdmX conf = retested Mdm2-MdmX interaction blockers, confirmation, cell-based, luminescence, single concentration, set 2; 99% of 740 active; inhibition, % at 8 µM; SaOS-2 split-luciferase Mdm2/MdmX complementation; shares compounds with HIF-2a block;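 active = mean inhibition of the luminescence signal across two replicates at or above 26 percent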
Target sequence (O15151 whole entry, looked up): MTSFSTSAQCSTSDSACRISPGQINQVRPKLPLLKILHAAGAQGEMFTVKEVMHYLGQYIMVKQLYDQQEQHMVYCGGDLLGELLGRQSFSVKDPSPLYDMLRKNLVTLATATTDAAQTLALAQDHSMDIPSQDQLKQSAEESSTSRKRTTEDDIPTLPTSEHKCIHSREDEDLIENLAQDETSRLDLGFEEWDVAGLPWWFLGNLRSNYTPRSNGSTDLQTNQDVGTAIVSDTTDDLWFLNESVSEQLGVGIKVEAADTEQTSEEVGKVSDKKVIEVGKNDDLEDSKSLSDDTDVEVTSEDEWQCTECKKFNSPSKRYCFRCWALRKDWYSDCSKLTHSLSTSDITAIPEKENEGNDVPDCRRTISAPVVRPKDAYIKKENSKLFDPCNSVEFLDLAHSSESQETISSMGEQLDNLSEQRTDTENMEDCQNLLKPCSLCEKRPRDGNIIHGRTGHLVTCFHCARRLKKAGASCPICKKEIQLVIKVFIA
Target sequence (Q00987 whole entry, looked up): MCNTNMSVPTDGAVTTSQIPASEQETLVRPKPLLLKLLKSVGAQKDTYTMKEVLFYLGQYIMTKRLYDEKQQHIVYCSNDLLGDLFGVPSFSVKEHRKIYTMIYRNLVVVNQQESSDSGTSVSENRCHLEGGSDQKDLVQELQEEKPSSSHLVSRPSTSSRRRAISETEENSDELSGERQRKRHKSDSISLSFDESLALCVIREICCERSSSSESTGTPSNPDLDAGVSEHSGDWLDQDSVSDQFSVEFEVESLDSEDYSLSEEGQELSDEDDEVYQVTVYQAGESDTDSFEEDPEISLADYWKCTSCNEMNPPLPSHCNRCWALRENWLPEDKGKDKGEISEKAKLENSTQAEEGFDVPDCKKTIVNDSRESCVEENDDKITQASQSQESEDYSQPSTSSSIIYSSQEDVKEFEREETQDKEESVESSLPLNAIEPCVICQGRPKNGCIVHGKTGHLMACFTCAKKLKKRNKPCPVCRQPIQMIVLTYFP
HIF-2a inh conf = HIF-2a reporter inhibitor retest, confirmation, luminescence, 786-0 RCC cells; AID 651580, 2012; 56% of 1,800 active; HIF-2a luciferase reporter luminescence, overnight; shares compounds with HIF-2a block; inhibition, % at 18.8 µM;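 active = mean inhibition across four replicates of at least 40 percent at the single tested concentration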
HIF-1a counter = HIF-1a luciferase reporter signal reduction – MiaPaCa-2 cells, single concentration, counter-screen for HIF-2a inhibitor project, confirmation; 72% of 1,800 active; shares compounds with HIF-2a block; MiaPaCa-2 HIF-1a luciferase reporter, desferoxamine, overnight; inhibition, % at 18.8 µM;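 active = mean inhibition of the reporter signal across four replicates at the single tested dose of 50% or more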
* hit, by the source's call; . = not tested or not shown.

SMILES	KKLEB tox	MITF TRPM1 inh	CF NFkB inh	HIF-2a block	Peg3 prom inh-1	CHOP inh	Peg3 prom inh-2	HIF-2a inh conf	HIF-1a counter	others
O=[N+]([O-])c1ccc(S(=O)(=O)c2ccccc2)nc1	-88*	94*	108*	75*	97*	.	97*	65*	79*	Mdm2 MdmX conf=103*
CC(OC(=O)CNC(=O)C12CC3CC(CC(C3)C1)C2)C(=O)Nc1ncc(Cl)cc1Cl (stereo not given)	6	-9	0	2	13	6	.	.	.
O=C(O)c1ccc(N/N=C/c2ccc(OC(=O)c3ccccc3Cl)cc2)cc1	1	12	13	81*	64*	21	58*	84*	80*
COc1ccc(/C=C/C(=O)Nc2nnc(C(C)C)s2)cc1OC	6	.	2	3	0	59	.	.	.
CCOc1cc2[nH]c(=S)n(CCC(=O)NC3CCCCC3)c(=O)c2cc1OCC	-3	.	3	12	2	.	.	.	.
CCc1ccc(-c2cc3c(=O)n(CC(=O)NCCCN4CCC(Cc5ccccc5)CC4)nc(C)n3n2)cc1	-10	96*	32	-48	100*	.	98*	.	.	Mdm2 MdmX conf=103*
COc1cccc(-c2cc(C(=O)Nc3c(C)n(C)n(-c4ccccc4)c3=O)no2)c1	2	2	-2	-5	5	31	.	.	.
CCOC(=O)COc1ccc(Br)cc1/C=C1\SC(N)=NC1=O	5	2	4	12	2	.	.	.	.
Cc1ccc(C(=O)NCCc2cccs2)cc1	-24	54	-13	44*	62*	32	44*	62*	57*
Cc1ccc(S(=O)(=O)Nc2cccc3cccnc23)c([N+](=O)[O-])c1	0	88*	68*	57*	103*	.	95*	75*	-216	CF NFkB inh conf=108*;Mdm2 MdmX conf=101*
COc1ccc(CN2C(=O)CNC2=S)cc1	2	-6	-5	3	-6	.	.	.	.
Cc1ccc(S(=O)(=O)NC(CC(C)C)C(=O)NCC(c2ccco2)N2CCCCC2)cc1 (stereo not given)	13	59	-22	80*	75*	.	85*	88*	93*
C/C(=N\NC(=O)C(c1ccccc1)c1ccccc1)c1ccc(O)cc1	5	5	0	18	21	.	.	.	.
CC(=O)c1c(C)[nH]c(C(=O)Nc2nc(-c3ccc(Cl)cc3)cs2)c1C	-20	5	12	-10	32	35	.	.	.
C=CCC(C)(NCc1ccccc1)c1ccccc1 (stereo not given)	4	-6	-10	13	1	65	.	.	.
COc1ccc(CN2CCN(C(=O)CCC(=O)Nc3nnc(C4CCCCC4)s3)CC2)cc1F	8	16	7	-9	-17	.	.	.	.
Nc1cc2c3c(cccc3c1)C(=O)N(CCN1CCCC1)C2=O	-2	90*	-113	54*	107*	28	95*	19	102*
CCOC(=O)c1cnc(Nc2nc3ccccc3o2)nc1C	-24	57	-13	74*	79*	63	69*	81*	71*
Clc1ccccc1C=NNc1ccccn1	0	-31	-2	-158	-247	.	.	.	.
CC(=O)c1cccc(NC(=O)C2Cc3c(-c4ccc5c(c4)OCO5)ccnc3O2)c1 (stereo not given)	-3	.	-2	22	35	.	.	.	.
COc1cc2c(cc1OC)C(=O)C(c1ccc3c(c1)OCO3)CC2 (stereo not given)	3	.	-33	-27	-15	.	.	.	.
COc1ccc2sc(N(CCCN(C)C)C(=O)c3ccc(S(=O)(=O)N4CCc5ccccc5C4)cc3)nc2c1	-98*	85*	74*	82*	101*	.	98*	32	106*	Mdm2 MdmX conf=95*
COc1ccc(-c2cc3nc(C)n(N)c(=O)c3s2)cc1	-39	79*	-17	87*	95*	102*	95*	.	.	Mdm2 MdmX conf=95*
NC(=S)N/N=C1\CC(n2nnn(-c3cccc(Cl)c3)c2=S)C2COC1O2 (stereo not given)	-2	7	8	13	-2	14	.	.	.
COc1ccc(/C=C/c2nc3ccccc3n2C)cc1	-53*	36	-7	49*	68*	81*	78*	89*	91*
SMILES	KKLEB tox	MITF TRPM1 inh	CF NFkB inh	HIF-2a block	Peg3 prom inh-1	CHOP inh	Peg3 prom inh-2	HIF-2a inh conf	HIF-1a counter	others
CCCCN(CC)C(=O)CSc1nc2n[nH]c(C)c2c(=N)n1-c1cccc(C)c1	-4	1	-6	43*	53*	45	43*	10	61*
CCOC(=O)N1CCN(S(=O)(=O)c2c(C(=O)N3CCCCC3)c(C)n(C)c2C)CC1	11	4	-10	8	21	.	.	.	.
C=CCn1c(Cc2ccccc2)n[nH]c1=S	4	-4	11	18	13	-4	.	.	.
CCOC(=O)C1=CC[C@@H](c2cc(OC)c(OC)c(OC)c2)N(S(=O)(=O)c2ccc(C)cc2)[C@H]1C(=O)OCC	-9	13	15	13	4	.	.	.	.
CC(=O)N1CCN(C(=O)c2cc(S(=O)(=O)N3CCN(c4ccccc4)CC3)ccc2Cl)CC1	8	0	1	7	5	.	.	.	.
Cc1onc(-c2ccccc2)c1C(=O)Nc1ncc([N+](=O)[O-])s1	-23	3	47	-22	34	.	.	.	.
Cc1csc(NC(=O)c2cn3ccccc3n2)n1	3	54	-28	53*	69*	69	65*	77*	51*
CC(C)(C)C(=O)Nc1ccc(NC(=O)c2ccco2)nc1	-31	92*	-3	90*	108*	.	92*	96*	96*	Mdm2 MdmX conf=98*
Cc1ccc(C(=O)N2CCN(c3cccc(C)c3C)CC2)cc1S(=O)(=O)N1CCOCC1	5	15	4	-9	12	.	.	.	.
